The campaign covered roughly 2,300 compounds. About 330 (14%) showed activity.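 Rule for the calls: active = median modified Z-score above 1.96; inactive = 1.96 or below.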 The list is a sample of the results.
Test system: HepG2 Srxn1-GFP reporter cells (+30 nM CDDO-Me)
Experiment: Srxn1-GFP intensity median modified Z-score relative to plate median; higher = stronger NRF2 / oxidative stress reporter activation, active = hit call of the paper
Settings: 10 µM; exposure time: 24h
Method in brief: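 Per-cell cytoplasmic GFP was measured on confocal images of formaldehyde-fixed, Hoechst-stained HepG2 Srxn1-GFP BAC reporter cells, excluding images with fewer than 100 cells. Before this, the cells (20,000 per well, 96-well plates) were co-exposed for 24 h to compound at 10 μM and an NRF2 activator at 30 nM with ≤0.1% DMSO, in three replicate plates. Each value is the median over replicates of the per-plate modified Z-score of GFP intensity. That score was scaled with 1.4826 × median absolute deviation.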

Structure (SMILES) | Srxn1-GFP intensity median modified Z-score
CC(NC(C)(C)C)C(=O)c1cccc(Cl)c1 (configuration not stated) [euspeclibcmpd657] | -0.376 (inactive)
CC(=O)Oc1ccc(/C=C/c2cc(OC(C)=O)cc(OC(C)=O)c2)cc1 [euspeclibcmpd1618] | 1.59 (inactive)
CC(=O)NC1CCSC1=O (configuration not stated) [euspeclibcmpd1125] | 0.231 (inactive)
CCOP(=S)(OCC)Oc1cc(C)nc(C(C)C)n1 [euspeclibcmpd706] | -0.234 (inactive)
C=CCc1cc(OC)c2c(c1OC)OCO2 [euspeclibcmpd1480] | -0.404 (inactive)
N=c1cc[nH]cc1 [euspeclibcmpd895] | -0.471 (inactive)
Cc1cc(C(C#N)c2ccc(Cl)cc2)c(Cl)cc1NC(=O)c1cc(I)cc(I)c1O (configuration not stated) [euspeclibcmpd694] | 9.76 (active)
CN(C)C1C(=O)C(C(N)=O)C(=O)[C@@]2(O)C(=O)C3C(=O)c4c(O)cccc4[C@@](C)(O)[C@H]3[C@H](O)[C@@H]12 (some centres not stated) [euspeclibcmpd225] | -0.444 (inactive)
CC(=O)O[C@@H]1CC[C@]2(C)C3CC[C@]4(C)C(=O)CCC4C3CC[C@H]2C1 (some centres not stated) [euspeclibcmpd1810] | 0.269 (inactive)
Cc1nc(=O)c(C[n+]2csc(CCO)c2C)c[nH]1 [euspeclibcmpd1800] | 0.155 (inactive)
CCCCCC1C(=O)O[C@H](C)C(NC(=O)c2cccc(NC=O)c2O)C(=O)O[C@@H](C)[C@@H]1OC(=O)CC(C)C (some centres not stated) [euspeclibcmpd1446] | 39.4 (active)
C[C@]12C=CC(=O)CC1=CCC1C2CC[C@]2(C)C(=O)CCC12 (some centres not stated) [euspeclibcmpd1581] | -0.0301 (inactive)
N#CC(=Cc1ccc(O)cc1)C(=O)O [euspeclibcmpd1768] | -0.146 (inactive)
CC[C@H](c1cccc(O)c1)[C@@H](C)CN(C)C [euspeclibcmpd2238] | -0.41 (inactive)
O=C1C(Cl)=C(Cl)C(=O)C(Cl)=C1Cl [euspeclibcmpd1739] | 25.8 (active)
C=CCN=C=S [euspeclibcmpd920] | 0.0414 (inactive)
Cc1ccc(/N=C/N(C)/C=N/c2ccc(C)cc2C)c(C)c1 [euspeclibcmpd739] | 0.115 (inactive)
CC1=C2CCC3C(CC[C@]4(C)C(=O)CCC34)[C@@]2(C)CCC1=O (some centres not stated) [euspeclibcmpd1163] | -0.15 (inactive)
CN[C@@H]1[C@@H](O)C(OC2[C@@H](N)C[C@@H](N)[C@H](O[C@H]3O[C@H](C(C)O)[C@@H](O)[C@H](O)[C@H]3N)[C@H]2O)OC[C@]1(C)O (some centres not stated) [euspeclibcmpd1437] | -0.354 (inactive)
COc1cc([C@@H]2c3cc4c(cc3[C@H](O)[C@H]3COC(=O)C23)OCO4)cc(OC)c1OC (some centres not stated) [euspeclibcmpd2060] | 27.1 (active)
COc1cc([C@@H]2c3cc4c(cc3[C@H](OC(C)=O)[C@H]3COC(=O)C23)OCO4)cc(OC)c1OC (some centres not stated) [euspeclibcmpd2106] | 13.1 (active)
COc1ccc2c(c1OC)C(=O)O[C@@H]2[C@H]1c2cc3c(cc2CCN1C)OCO3 [euspeclibcmpd2270] | 0.619 (inactive)
CN1CCc2cc3c(cc2C1O)OCO3 (configuration not stated) [euspeclibcmpd1021] | 0.455 (inactive)

Structure (SMILES) | Srxn1-GFP intensity median modified Z-score
COc1cc([C@@H]2c3cc4c(cc3[C@H](O)[C@H]3COC(=O)C23)OCO4)cc(OC)c1OC (some centres not stated) [euspeclibcmpd2203] | 11.5 (active)
NCc1cccnc1 [euspeclibcmpd1239] | -0.224 (inactive)
CC(C)[N+](C)(CCC(C(N)=O)(c1ccccc1)c1ccccc1)C(C)C [euspeclibcmpd164] | 0.396 (inactive)
CC(C)c1cccc(C(C)C)c1O [euspeclibcmpd699] | -0.02 (inactive)
C[C@]12CCC(=O)CC1=CC=C1C2CC[C@@]2(C)C1CC[C@@]2(O)CCC(=O)O (some centres not stated) [euspeclibcmpd2339] | -0.283 (inactive)
CCC(C(=O)[C@H](C)[C@@H](O)[C@H](C)[C@@H]1O[C@@H]([C@@H](CC)C(=O)O)CC[C@@H]1C)[C@H]1OC2(C=C[C@@H](O)[C@]3(CC[C@@](C)([C@H]4CC[C@](O)(CC)[C@H](C)O4)O3)O2)[C@H](C)C[C@@H]1C (some centres not stated) [euspeclibcmpd2084] | 6.06 (active)
CC(C)(C)NCC(O)c1cc(Cl)c(N)c(Cl)c1 (configuration not stated) [euspeclibcmpd1154] | -0.331 (inactive)
CCC(N)C(O)c1ccc(O)c(O)c1 (configuration not stated) [euspeclibcmpd646] | -0.33 (inactive)
CN1CC(CNC(=O)OCc2ccccc2)C[C@H]2c3cccc4c3c(cn4C)CC21 (some centres not stated) [euspeclibcmpd1151] | -0.466 (inactive)
COc1cc2c(c(OC)c1OC)-c1ccc(OC)c(=O)cc1[C@@H](NC(C)=O)CC2 [euspeclibcmpd73] | 13.3 (active)
COc1cc2c(c(OC)c1OC)-c1ccc(=O)c(O)cc1C(NC(C)=O)CC2 (configuration not stated) [euspeclibcmpd2248] | -0.142 (inactive)
CNC(=O)Oc1ccc2c(c1)[C@]1(C)CCN(C)[C@@H]1N2C [euspeclibcmpd611] | 0.455 (inactive)
C[C@H]1C[C@@H](O)[C@]2(O)[C@@]13CC(=O)OC[C@@]2(C)[C@](C)(O)C(=O)C3 [euspeclibcmpd1475] | 0.639 (inactive)
COc1ccc(CN2CCNCC2)c(OC)c1OC [euspeclibcmpd1198] | 0.677 (inactive)
CCOC(=O)c1cncn1[C@H](C)c1ccccc1 [euspeclibcmpd826] | -0.145 (inactive)
O=C(O)C1[O][Sb]2[O]C(=O)C([O]2)C(C(=O)O)[O][Sb]2[O]C(=O)C1[O]2 (configuration not stated) [euspeclibcmpd2437] | 3.34 (active)
CC(=O)OC1CN2CCC1CC2 (configuration not stated) [euspeclibcmpd385] | -0.0983 (inactive)
O=[N+]([O-])C(Br)(CO)CO [euspeclibcmpd2257] | 6.25 (active)
COc1ccc(C(=O)O)cc1OC [euspeclibcmpd2003] | -0.455 (inactive)
C[C@]12CC[C@H](O)CC1=CCC1C2CC[C@]2(C)C(=O)CC[C@@H]12 (some centres not stated) [euspeclibcmpd1201] | -0.236 (inactive)
OCC(O)[C@H]1O[C@@H]2O[C@H](C(Cl)(Cl)Cl)O[C@@H]2[C@H]1O (some centres not stated) [euspeclibcmpd1184] | 0.0668 (inactive)
O=C(NC(=O)c1c(F)cccc1F)Nc1cc(Cl)c(OC(F)(F)C(F)C(F)(F)F)cc1Cl (configuration not stated) [euspeclibcmpd1213] | 13.1 (active)
CCC1(CC)C(=O)NC(=S)NC1=O | 1.23 (inactive)

Structure (SMILES) | Srxn1-GFP intensity median modified Z-score
O=C1C=CC(=O)c2c(O)cccc21 [euspeclibcmpd1492] | 0.761 (inactive)
CC1=CC(=O)c2c(O)cccc2C1=O [euspeclibcmpd1444] | 67.7 (active)
CC1(C)C2CC(=O)[C@]3(C)C(CC[C@@]4(C)[C@H](c5ccoc5)OC(=O)C5O[C@]543)[C@@]2(C)C(=O)C[C@H]1O (some centres not stated) [euspeclibcmpd1592] | -0.255 (inactive)
N#Cc1[nH]n(-c2c(Cl)cc(C(F)(F)F)cc2Cl)c(=N)c1[S+]([O-])C(F)(F)F (configuration not stated) [euspeclibcmpd821] | -0.323 (inactive)
O=C1CC[C@@]2(O)[C@H]3Cc4ccc(O)c5c4C2(CCN3CC2CC2)C1O5 (some centres not stated) [euspeclibcmpd560] | -0.0532 (inactive)
Cc1c[nH]cn1 [euspeclibcmpd2111] | -0.158 (inactive)
CC1=CCC[C@@H]2C1(C)CCC(C)[C@@]2(C)CC/C(C)=C/Cn1c[n+](C)c2c(=N)nc[nH]c21 (some centres not stated) [euspeclibcmpd1491] | 13.7 (active)
COc1ccc2c(c1O)[C@@]13CCN(C)[C@@H](C2)C1=CC(OC)C(=O)C3 (some centres not stated) [euspeclibcmpd1375] | -0.172 (inactive)
CC(C)c1ccc2c(c1O)CCC1c3coc(O)c3CC[C@]21C (some centres not stated) [euspeclibcmpd2379] | -0.468 (inactive)
Nc1ccc([As](=O)(O)O)cc1 [euspeclibcmpd2461] | 11.1 (active)
O=C1CC2OCC=C3CN4CC[C@]56c7ccccc7N1C5[C@H]2[C@H]3CC46 (some centres not stated) [euspeclibcmpd327] | -0.00366 (inactive)
COP(=S)(OC)Oc1ccc(SC)c(C)c1 [euspeclibcmpd1025] | -0.288 (inactive)
O=C(CCCN1CCC2(CC1)C(=O)NCN2c1ccccc1)c1ccc(F)cc1 [euspeclibcmpd405] | 10.2 (active)
C#C[C@]1(O)CCC2C3CC=C4CC(=O)CCC4C3CC[C@@]21C (some centres not stated) [euspeclibcmpd2279] | 0.0789 (inactive)
C#C[C@]1(O)CCC2C3CC=C4CC(=O)CCC4C3CC[C@@]21C (some centres not stated) [euspeclibcmpd2269] | 1.21 (inactive)
CCCCOC(=O)c1ccccc1C(=O)OCCCC [euspeclibcmpd1242] | -0.441 (inactive)
CCCCCCCCC(=O)NCc1ccc(O)c(OC)c1 [euspeclibcmpd1268] | -0.241 (inactive)
C[C@@H]1CC[C@@]2(NC1)O[C@H]1C[C@H]3C4CC=C5C[C@@H](O)CC[C@]5(C)C4CC[C@]3(C)C1[C@@H]2C (some centres not stated) [euspeclibcmpd1732] | 0.173 (inactive)
CC(=O)O[C@H]1C[C@H](O[C@H]2[C@@H](O)C[C@H](O[C@H]3[C@@H](O)C[C@H](O[C@H]4CC[C@@]5(C)C(CCC6C5C[C@@H](O)[C@]5(C)C(c7coc(O)c7)CC[C@]65O)C4)O[C@@H]3C)O[C@@H]2C)O[C@H](C)[C@H]1O[C@@H]1O[C@H](CO)[C@@H](O)[C@H](O)[C@H]1O (some centres not stated) [euspeclibcmpd420] | -0.493 (inactive)
CC1CCC2(OC1)OC1C(O)C3C4CCC5CC(OC6OC(CO)C(OC7OC(CO)C(O)C(OC8OCC(O)C(O)C8O)C7OC7OC(CO)C(O)C(OC8OC(CO)C(O)C(O)C8O)C7O)C(O)C6O)C(O)CC5(C)C4CCC3(C)C1C2C (configuration not stated) [euspeclibcmpd1933] | 22.3 (active)
C[C@H]1CC[C@]2(NC1)OC1CC3C4CCC5C[C@@H](O[C@@H]6O[C@H](CO)[C@H](O[C@H]7O[C@H](CO)[C@@H](O)[C@H](O[C@@H]8OC[C@@H](O)[C@H](O)[C@H]8O)[C@H]7O[C@@H]7O[C@H](CO)[C@@H](O)[C@H](O)[C@H]7O)[C@H](O)[C@H]6O)CC[C@]5(C)C4CC[C@]3(C)C1[C@@H]2C (some centres not stated) [euspeclibcmpd480] | 71.3 (active)

From the supplement of paper PMC10498489
